Measured values published in the supplement of paper PMC8007513.
Counter-ions that a name gives are not always drawn. ± gives the standard error. About 130 (10%) of roughly 1,300 compounds showed an effect of 50% or more. The full list was thinned out, with strong results kept by preference.

System: Trichoderma virens ATCC 9645
Assay: growth yield (OD600) with compound + IPBC relative to untreated control; higher = less growth inhibition
Settings: compound concentration: 100 uM, IPBC concentration: 200 ng/ml
Method in brief: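 For each 96-well plate, 100 μl aliquots were prepared with Trichoderma virens ATCC 9645 spores suspended at 15,000 spores ml^−1 in potato dextrose broth. The spores had been harvested from potato dextrose agar plates after 7 days. Library compounds were present at 100 μM final, some wells also receiving a biocide at 200 ng ml^−1, and plates were grown at 30 °C with OD600 read on a BioTek EL800 at 40 h and 72 h. Reported growth, relative to the control lacking both agents, is the mean of duplicate screens.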

| SMILES | growth yield (40 h) [%] | growth yield (72 h) [%] |
| --- | --- | --- |
| CN1C[C@H](C(=O)N[C@]2(C)O[C@@]3(O)[C@@H]4CCCN4C(=O)[C@H](Cc4ccccc4)N3C2=O)C[C@@H]2c3cccc4[nH]cc(c34)C[C@H]21 [Dihydroergotamine tartrate] + CCCCNC(=O)OCC#CI [3-iodo-2-propynyl butylcarbamate (IPBC)] | 105 ± 5.2 | 107 ± 2.3 |
| CC(CN1c2ccccc2Sc2ccccc21)N(C)C (centres undefined) [Promethazine hydrochloride] + CCCCNC(=O)OCC#CI [3-iodo-2-propynyl butylcarbamate (IPBC)] | 78.2 ± 1.9 | 94.3 ± 4.1 |
| COc1cccc(C2(O)CCCCC2CN(C)C)c1 (centres undefined) [Tramadol hydrochloride] + CCCCNC(=O)OCC#CI [3-iodo-2-propynyl butylcarbamate (IPBC)] | 87.5 ± 2.1 | 90.51 ± 0.73 |
| CCC(Cc1c(I)cc(I)c(N)c1I)C(=O)O (centres undefined) [Iopanoic acid] + CCCCNC(=O)OCC#CI [3-iodo-2-propynyl butylcarbamate (IPBC)] | 70.2 ± 2.5 | 88.3 ± 4.4 |
| CCN(CC)C(C)CN1c2ccccc2Sc2ccccc21 (centres undefined) [Ethopropazine hydrochloride] + CCCCNC(=O)OCC#CI [3-iodo-2-propynyl butylcarbamate (IPBC)] | 72.4 ± 3.8 | 89.2 ± 1.6 |
| Nc1nc2[nH]cc(CCc3ccc(C(=O)N[C@@H](CCC(=O)O)C(=O)O)cc3)c2c(=O)[nH]1 [Pemetrexed disodium] + CCCCNC(=O)OCC#CI [3-iodo-2-propynyl butylcarbamate (IPBC)] | 94.8 ± 7.2 | 94 ± 4 |
| CC[C@H](C)C(=O)O[C@H]1C[C@@H](C)C=C2C=C[C@H](C)[C@H](CC[C@@H]3C[C@@H](O)CC(=O)O3)[C@H]21 [Lovastatin] + CCCCNC(=O)OCC#CI [3-iodo-2-propynyl butylcarbamate (IPBC)] | 104 ± 4 | 103 ± 1.6 |
| CO[C@H]1/C=C/O[C@@]2(C)Oc3c(C)c(O)c4c(c3C2=O)C2=NC3(CCN(CC(C)C)CC3)NC2=C(NC(=O)/C(C)=C\C=C\[C@H](C)[C@H](O)[C@@H](C)[C@@H](O)[C@@H](C)[C@H](OC(C)=O)[C@@H]1C)C4=O [Rifabutin] + CCCCNC(=O)OCC#CI [3-iodo-2-propynyl butylcarbamate (IPBC)] | 99.4 | 97.1 ± 8.4 |
| CC(=O)OC[C@H]1O[C@@H]([S-])[C@H](OC(C)=O)[C@@H](OC(C)=O)[C@@H]1OC(C)=O.CCP(CC)CC.[Au+] [Auranofin] + CCCCNC(=O)OCC#CI [3-iodo-2-propynyl butylcarbamate (IPBC)] | 23.2 ± 1.3 | 29.7 ± 2.4 |
| CN1CCN(C(=O)OC2c3nccnc3C(=O)N2c2ccc(Cl)cn2)CC1 (centres undefined) [Zopiclone] + CCCCNC(=O)OCC#CI [3-iodo-2-propynyl butylcarbamate (IPBC)] | 91.8 ± 2.5 | 93 ± 1.4 |
| C[C@]12CC[C@H](O)C[C@H]1CC[C@@H]1[C@@H]2C[C@@H](O)[C@]2(C)[C@@H](C3=CC(=O)OC3)CC[C@]12O [Digoxigenin] + CCCCNC(=O)OCC#CI [3-iodo-2-propynyl butylcarbamate (IPBC)] | 86.6 ± 2.7 | 90.72 ± 0.32 |
| CCCCCC[C@H]1C(=O)O[C@H](C)[C@H](NC(=O)c2cccc(NC=O)c2O)C(=O)O[C@@H](C)[C@@H]1OC(=O)CC(C)C [Antimycin A] + CCCCNC(=O)OCC#CI [3-iodo-2-propynyl butylcarbamate (IPBC)] | 17.6 ± 1.1 | 42.9 ± 2.4 |
| C[C@]12C=CC(=O)C=C1CC[C@H]1[C@@H]3C[C@@H](O)[C@](O)(C(=O)CO)[C@@]3(C)C[C@H](O)[C@@]12F [Triamcinolone] + CCCCNC(=O)OCC#CI [3-iodo-2-propynyl butylcarbamate (IPBC)] | 98.3 ± 3 | 97.5 ± 1.9 |
| COc1c(N2C[C@@H]3CCCN[C@@H]3C2)c(F)cc2c(=O)c(C(=O)O)cn(C3CC3)c12 [Moxifloxacin] + CCCCNC(=O)OCC#CI [3-iodo-2-propynyl butylcarbamate (IPBC)] | 109 ± 2.7 | 105 ± 3.5 |
| O=C1c2ccccc2S(=O)(=O)N1CCCCN1CCN(c2ncccn2)CC1 [Ipsapirone] + CCCCNC(=O)OCC#CI [3-iodo-2-propynyl butylcarbamate (IPBC)] | 87.4 ± 4.8 | 90.7 ± 1.8 |
| Cc1ccc(N(CC2=NCCN2)c2cccc(O)c2)cc1 [Phentolamine hydrochloride] + CCCCNC(=O)OCC#CI [3-iodo-2-propynyl butylcarbamate (IPBC)] | 86.25 ± 0.79 | 97.64 ± 0.73 |
| COC(=O)[C@@H]1[C@H]2C[C@H]3c4[nH]c5ccccc5c4CCN3C[C@@H]2CC[C@@H]1O [Yohimbine hydrochloride] + CCCCNC(=O)OCC#CI [3-iodo-2-propynyl butylcarbamate (IPBC)] | 82.4 ± 1.1 | 89.25 ± 0.73 |
| CO[C@]12C[C@@H](COC(=O)c3cncc(Br)c3)CN(C)[C@@H]1Cc1cn(C)c3cccc2c13 [Nicergoline] + CCCCNC(=O)OCC#CI [3-iodo-2-propynyl butylcarbamate (IPBC)] | 74.2 ± 8.4 | 93 ± 5.3 |
| CC(=O)OCC1=C(C(=O)O)N2C(=O)[C@@H](NC(=O)Cc3cccs3)[C@H]2SC1 [Cephalothin sodium salt] + CCCCNC(=O)OCC#CI [3-iodo-2-propynyl butylcarbamate (IPBC)] | 91.7 ± 8.4 | 90.9 ± 7.9 |
| CCSc1ccc2c(c1)N(CCCN1CCN(C)CC1)c1ccccc1S2 [Thiethylperazine dimalate] + CCCCNC(=O)OCC#CI [3-iodo-2-propynyl butylcarbamate (IPBC)] | 4.45 ± 0.32 | 3.25 ± 0.1 |
| CN1C[C@H](CNC(=O)OCc2ccccc2)C[C@@H]2c3cccc4c3c(cn4C)C[C@H]21 [Metergoline] + CCCCNC(=O)OCC#CI [3-iodo-2-propynyl butylcarbamate (IPBC)] | 45.4 ± 15 | 112 ± 9.5 |
| COc1ccc(-c2cc(=S)ss2)cc1 [Anethole-trithione] + CCCCNC(=O)OCC#CI [3-iodo-2-propynyl butylcarbamate (IPBC)] | 77 ± 1.8 | 74.9 |
